Tests used:
Experiment in all cases: PBM binding z-score (relative to random genomic background probes); higher = stronger binding; sequences stand for … in GC…GCGATTGACAGCGTAGAATGAAGG
[1] = system: PPARg:RXRa DBDmut IVT, anti-RXR (DBD mutation: RXRa K156A/R161A, NR concentration 270 nM, RXRa partner concentration 90 nM)
Method in brief: (§1)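 For binding z-scores, the reference was random background probes on custom Agilent 4×180K protein-binding microarrays. These arrays were incubated 1 h with ligand-free nuclear receptor dimers in PBS pH 7.4, 2% milk, 0.02% Triton X-100, 1 mM DTT, 0.2 mg/mL BSA and 0.4 mg/ml salmon testes DNA. Fluorescence was scanned after antibody detection of each partner (one per run) and regression-normalized.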

[2] = system: PPARg:RXRa IVT, anti-PPARg (NR concentration 270 nM, RXRa partner concentration 90 nM)
Method in brief: as §1

[3] = system: PPARg DBDmut:RXRa IVT, anti-PPARg (DBD mutation: PPARg1 K132A/R137A, NR concentration 270 nM, RXRa partner concentration 90 nM)
Method in brief: as §1

[4] = system: PPARg DBDmut IVT, anti-PPARg (DBD mutation: PPARg1 K132A/R137A, NR concentration 270 nM)
Method in brief: as §1

[5] = system: PPARg homodimer (NR concentration 180 nM)
Method in brief: as §1

[6] = system: PXR:RXRa (NR concentration 270 nM, RXRa partner concentration 90 nM)
Method in brief: as §1

[7] = system: PXR homodimer (NR concentration 270 nM)
Method in brief: as §1

[8] = system: RARa:RXR (NR concentration 270 nM, RXRa partner concentration 90 nM)
Method in brief: as §1

[9] = system: RARa homodimer (NR concentration 270 nM)
Method in brief: as §1

[10] = system: RARb:RXRa (NR concentration 270 nM, RXRa partner concentration 90 nM)
Method in brief: as §1

[11] = system: RARb homodimer (NR concentration 270 nM)
Method in brief: as §1

[12] = system: RARg:RXRa (NR concentration 270 nM, RXRa partner concentration 90 nM)
Method in brief: as §1

[13] = system: RARg homodimer (NR concentration 270 nM)
Method in brief: as §1

[14] = system: RXRa DBDmut IVT, anti-RXR (DBD mutation: RXRa K156A/R161A, NR concentration 90 nM)
Method in brief: as §1

[15] = system: RXRa homodimer (NR concentration 180 nM)
Method in brief: as §1

[16] = system: THRa:RXRa (NR concentration 90 nM, RXRa partner concentration 90 nM)
Method in brief: as §1

[17] = system: THRa homodimer (NR concentration 90 nM)
Method in brief: as §1

[18] = system: VDR:RXRa (NR concentration 270 nM, RXRa partner concentration 90 nM)
Method in brief: as §1

[19] = system: VDR homodimer (NR concentration 270 nM)
Method in brief: as §1

Sequence	PBM binding z-score [1]	PBM binding z-score [2]	PBM binding z-score [3]	PBM binding z-score [4]	PBM binding z-score [5]	PBM binding z-score [6]	PBM binding z-score [7]	PBM binding z-score [8]	PBM binding z-score [9]	PBM binding z-score [10]	PBM binding z-score [11]	PBM binding z-score [12]	PBM binding z-score [13]	PBM binding z-score [14]	PBM binding z-score [15]	PBM binding z-score [16]	PBM binding z-score [17]	PBM binding z-score [18]	PBM binding z-score [19]
GCGACTGGGGCAAAGCATGTTACCATAAGGTTGG	4.73	3.23	-0.245	-0.674	0.0632	-0.48	-0.713	-0.255	-1.06	0.551	0.192	0.235	0.278	0.0488	0.0784	0.269	-0.43	-0.497	-0.625
CGAACTAGGTCATTGACAGGACAGAGAATAGTAA	8	8.14	4.58	3.51	2.33	1.5	-0.262	2.19	0.528	3.65	2.47	4.41	4.12	2.25	2.5	2.8	0.787	2.18	1.26
GGTTGTAGATCAAGGTTAAGAAAGACTAAGCTAA	0.74	1.03	0.337	0.177	1.28	0.988	0.866	1.16	1.7	1.17	0.97	0.695	0.809	0.0764	0.901	1.53	0.54	0.833	0.584
TAGCCTAGGTCAGATCGGGCCAGTGTACGCTATA	0.622	1.31	-1.37	-0.791	-0.0708	1.18	-1.04	1.19	-1.04	3.04	2.17	2.57	3.6	-0.434	1.23	4.03	-0.0774	0.494	-0.614
AATACAGGGTCATCGTAGGCCACAGTACGCACAG	3.1	4.6	2.5	1.08	2.97	5.59	0.511	5.47	1.06	4.59	4.02	6	5.52	3.39	6.9	4.93	1.72	5.63	3.13
AATACAGGGGCATCGTAGGCCAGAGTACGCACAG	0.577	1.26	0.192	0.567	-0.0954	0.276	0.165	0.505	-0.245	1.48	1.13	0.978	1.23	0.834	0.784	2.47	-0.358	0.784	1.15
ATCGAAAGGTCGAAGTGAGTATAGAGAAAGGGAA	0.215	1.01	1.1	1.1	1.21	2.16	0.245	2.76	1.12	3.55	1.86	3.79	3.6	1.4	3.83	1.81	-0.426	2.7	0.425
GGAACGAGGGCATTCCAGTTGATAGCATGGCGAT	3.02	2.32	0.37	-0.74	0.527	2.19	0.706	0.917	-0.491	1.81	0.706	1.1	1.38	3.25	0.797	3.1	-0.0583	2	2.61
AGTCAAAGTTCAGGACGAGGTAACGTAGAGCACG	0.103	2.2	0.482	0.536	1.57	2.79	0.943	2.87	0.443	4.25	3.39	4.8	4.77	2.61	3.06	4.07	1.71	2.91	2.15
TCTATTACTTGATTAGGGCAACCGAAACAGCGGA	2.08	1.45	0.681	1.58	0.91	0.583	0.132	0.779	1.04	0.983	0.543	0.675	0.616	1.1	0.781	0.792	0.73	0.676	0.603
AGTCAAAGTTCAGGAGGAGGTAACGTAAAGCACG	-0.11	2.24	0.683	1.05	2.81	3.09	1.96	3.17	1.91	4.57	3.59	5.4	4.92	3.04	3.26	2.88	0.548	2.89	2.16
TGAACGAGGTTATAAGATCAGGGAACGTTGCAAA	0.0481	1.09	0.721	0.611	0.735	0.661	-0.0458	1.31	-0.0844	1.18	0.253	1.53	1.1	0.444	2.02	1.43	-0.282	0.923	0.372
CGTCCAAGGTCAAGTTCAGTGAAAGAGACTCGAA	2.98	3.88	1.06	-0.344	3.64	5.19	3.9	5.39	2.56	5.66	4.68	6.6	7.17	4.31	6.26	3.99	2.87	4.91	4.75
GCAGACAGGTGAAACGCAGGTCACTCAGGGTGGC	0.839	1.6	-0.584	-0.0986	1.32	2.65	-0.357	3.45	-0.516	2.44	3.35	5.21	2.47	-0.32	2.43	3.6	0.663	2.28	0.199
CCGGACAGGTGAAAGGTAACTCAGTCTGGTACGC	1.68	2.68	-0.561	-0.876	0.751	0.988	0.241	1.91	-0.413	1.46	0.991	1.57	0.863	-0.0224	1.89	0.766	0.12	0.694	0.0749

Source: the supplement of paper PMC6555819
